# PubChem BioAssay (NCATS)
# Results filed as inconclusive are left out. Where a call stands in place of a potency, no number is given. Activity calls are given as the source filed them. Unless noted, calls follow the shape of the dose curve; as a rule, active = well fitted curve in the direction sought with a large enough effect; inconclusive = small, poorly fitted or top-dose-only effect, or another doubt; inactive = no such curve, though single readings can be large; an effect the other way counts as inactive or inconclusive.
# Tests used:
# [1] = ZIKV-mCherry secondary qHTS for Zika virus inhibitors (AID 1347158); also: top concentration of the series differs between compounds
# Procedure, shortened: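 Compounds were tested in Vero monkey kidney cells infected with recombinant mCherry-expressing Zika virus at MOI 1 for 48-72 h at 37 °C. Fixed cells were nuclear-stained and imaged, and infection rate was taken as the fraction of mCherry-positive cells.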
# [2] = tested on: Zika virus NS2B-NS3 protease (linked); assay: 384 well plate NINDS AMC confirmatory qHTS for Zika virus inhibitors (AID 1347163); also: nearly all actives have a fitted effect of over 50% in size; also: potency is read from the fitted curve at half-maximal effect;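 as to activity change, negative = inhibition: linked protease at 5 30 or 60 nM final depending on run; fluorescence of AMC released from Ac-VKTGKR-AMC peptide cleaved by the protease; top concentration of the series differs between compounds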
# Procedure, shortened: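 Fluorescence at 355/460 nm was read after 25 minutes of cleavage of 30 microM Ac-VKTGKR-AMC at room temperature, in the dark. Before substrate addition, compounds (up to 1 mM final) sat ~15 minutes with 5, 30 or 60 nM linked protease. Signals were normalized to no-enzyme and no-inhibitor wells.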
# [3] = tested on: Zika virus NS2B-NS3 protease (linked construct); assay: 384 well plate NINDS Rhodamine confirmatory qHTS for Zika virus inhibitors (AID 1347164);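 also: fluorescence from protease cleavage of Ac-LKRR-rhodamine 110 substrate; nearly all actives have a fitted effect of over 65% in size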; also: potency is read from the fitted curve at half-maximal effect; as to activity change, negative = inhibition: top concentration of the series differs between compounds
# Procedure, shortened: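 Fluorescence read at ex 485 nm/em 538 nm, 25 min after adding 10 microM Ac-LKRR-Rd substrate at room temperature in the dark; signal normalized to no-enzyme and no-inhibitor controls. Enzyme final 5, 30 or 60 nM; compounds, ~15 min preincubation.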
# [4] = Confirmatory screen GU Rhodamine qHTS for Zika virus inhibitors qHTS (AID 1347157); also: nearly all actives have a fitted effect of over 70% in size; also: potency is read from the fitted curve at half-maximal effect
# Procedure, shortened: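 A qHTS format was used, with compound concentrations ranging up to 114 microM. Each compound was preincubated with 25 nM NS2B-NS3 protease, and the substrate was then added at 1.5 microM. Curves were fitted with a 4-parameter Hill model.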
# [5] = Tertiary RLuc qRT-PCR qHTS assay for Zika virus inhibitors (AID 1347169); also: top concentration of the series differs between compounds; nearly all actives have a fitted effect of over 55% in size
# Procedure, shortened: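 Luminescence read-out: live-cell Renilla luciferase substrate applied to infected Vero cells, signal measured after 1-1.5 hrs. Cells had received compound before ZIKV-RLuc (Cambodian strain, MOI 1-2) infection and were incubated 48-72 hrs at 37 degrees C.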
# [6] = target: Cytochrome P450 3A4 (Homo sapiens) (UniProt P08684); assay: qHTS Assay for Inhibitors and Substrates of Cytochrome P450 3A4 (AID 884); also: nearly all actives have a fitted effect of over 50% in size
# Chain of Cytochrome P450 3A4 (Homo sapiens) (P08684 whole entry, looked up): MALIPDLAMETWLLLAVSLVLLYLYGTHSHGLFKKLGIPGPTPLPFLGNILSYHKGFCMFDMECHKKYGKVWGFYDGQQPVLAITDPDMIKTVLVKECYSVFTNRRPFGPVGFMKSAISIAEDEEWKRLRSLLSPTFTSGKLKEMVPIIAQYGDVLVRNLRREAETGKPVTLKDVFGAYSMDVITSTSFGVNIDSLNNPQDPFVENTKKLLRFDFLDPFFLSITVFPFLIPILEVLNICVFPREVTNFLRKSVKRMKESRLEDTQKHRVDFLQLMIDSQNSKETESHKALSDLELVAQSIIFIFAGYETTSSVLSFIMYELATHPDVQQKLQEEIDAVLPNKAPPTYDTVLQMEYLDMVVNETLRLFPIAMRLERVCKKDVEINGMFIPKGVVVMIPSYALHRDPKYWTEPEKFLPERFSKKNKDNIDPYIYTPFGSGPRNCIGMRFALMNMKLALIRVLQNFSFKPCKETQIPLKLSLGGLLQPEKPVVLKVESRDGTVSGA
# Procedure, shortened: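 Luminescent readout of luciferin produced by CYP3A4 (20 nM) dealkylation of Luciferin-PPXE, 25 uM (its KM). NADPH-driven reaction ran 60 min at RT after 10 min compound preincubation; data scaled to 57 uM ketoconazole as 100% inhibition.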
# [7] = Confirmation and Secondary Assay for Modulators of Hemoglobin Beta Chain Splicing at IVS2 654 locus (AID 910);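 also: HeLa cells stably carrying EGFP split by mutant beta-globin IVS2-654 intron; per-well total GFP intensity by laser scanning cytometry after 2-day treatment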
# Procedure, shortened: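 Readout: per-well total peak green fluorescence (488 nm ex, 500–520 nm em) from objects 5–250 µm, reflecting correct splicing of an EGFP-654 reporter. Compounds were applied for 2 days at 37 °C to overnight-plated HeLa EGFP-654 cells; controls were DMSO and 500 nM IVS2-654 PNA.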
# [8] = Confirmation and Secondary Assay for Modulators of Hemoglobin Beta Chain Splicing at IVS2 705 locus (AID 930);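 also: HeLa cells stably expressing the EGFP-705 splicing reporter; GFP fluorescence per well restored by corrected splicing of the IVS2-705 intron in EGFP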
# Procedure, shortened: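 Assay measures total GFP intensity per well in HeLa EGFP-705 cells after 2 days with compound; mis-splicing normally truncates EGFP, so fluorescence indicates corrected splicing.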
# [9] = qHTS Assay for Lipid Storage Modulators (AID 1519; calls by dose curve); conditions: Drosophila S3 cells, BODIPY lipid droplet/cell ratio, laser cytometry, cells loaded with oleic acid
# Procedure, shortened: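 Cells seeded at 5,000 per well were treated with compounds over a concentration series and loaded with oleic acid (400 uM, as added). Lipid droplet fluorescence (488 nm excitation, 500-530 nm channel) was read by laser-scanning cytometry and normalized to 20 uM Triacsin C.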
# [10] = target: Ubiquitin carboxyl-terminal hydrolase 1 (Homo sapiens) (UniProt O94782); assay: Inhibitors of USP1/UAF1: Pilot qHTS (AID 504865); also: nearly all actives have a fitted effect of over 35% in size; also: potency is read from the fitted curve at half-maximal effect;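 as to activity change, negative = inhibition: rhodamine fluorescence freed from ubiquitin-rhodamine substrate followed over time; top concentration of the series differs between compounds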
# Chain of Ubiquitin carboxyl-terminal hydrolase 1 (Homo sapiens) (O94782 whole entry, looked up): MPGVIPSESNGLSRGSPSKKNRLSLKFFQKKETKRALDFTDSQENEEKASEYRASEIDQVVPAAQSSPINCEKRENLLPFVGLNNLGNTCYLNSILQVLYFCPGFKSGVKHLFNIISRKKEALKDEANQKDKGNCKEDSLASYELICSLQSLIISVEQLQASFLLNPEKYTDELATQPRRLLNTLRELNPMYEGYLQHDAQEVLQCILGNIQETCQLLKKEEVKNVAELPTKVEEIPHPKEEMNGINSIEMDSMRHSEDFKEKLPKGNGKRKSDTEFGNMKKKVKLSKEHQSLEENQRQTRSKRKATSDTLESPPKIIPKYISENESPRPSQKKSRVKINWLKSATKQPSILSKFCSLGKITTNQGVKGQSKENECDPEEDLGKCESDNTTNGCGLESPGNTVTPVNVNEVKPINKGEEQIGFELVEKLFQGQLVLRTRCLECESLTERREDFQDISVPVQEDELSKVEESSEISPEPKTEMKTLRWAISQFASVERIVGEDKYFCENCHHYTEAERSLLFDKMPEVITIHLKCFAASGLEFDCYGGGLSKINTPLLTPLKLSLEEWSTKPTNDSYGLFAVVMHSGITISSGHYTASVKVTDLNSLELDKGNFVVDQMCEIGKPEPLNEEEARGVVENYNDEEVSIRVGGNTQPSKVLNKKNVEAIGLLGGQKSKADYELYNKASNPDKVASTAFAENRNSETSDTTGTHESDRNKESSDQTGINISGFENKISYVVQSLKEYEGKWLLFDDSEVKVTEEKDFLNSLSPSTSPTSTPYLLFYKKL
# Procedure, shortened: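 1nM USP1/UAF1 + cpd, 15 min RT; start w/ Ub-Rho 150nM final; kinetic FL 480/540 nm, 6 reads q60 s. Buffer 50mM HEPES pH 7.8, 0.5mM EDTA, 1mM TCEP, 0.01% Tween-20, 0.1 mg/ml BSA.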
# [11] = Confirmatory screen NINDS Rhodamine qHTS for Zika virus inhibitors (AID 1347161); also: nearly all actives have a fitted effect of over 60% in size; also: potency is read from the fitted curve at half-maximal effect;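 as to activity change, negative = inhibition: purified Zika NS2B-NS3 protease with linked NS2B cofactor domain and Rhodamine110 peptide substrate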
# Procedure, shortened: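 qHTS dose-response: 25 nM linked protease, pH 8.0 Tris/Tween buffer, cpd titration, 15 min RT preinc, 1.5 microM Rhod110 peptide, 15 min reaction (~15% conversion), Ex480/Em540; 4-parameter Hill fit.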
smiles,measurement,setting,value
Cc1ccc(Nc2nnc(-c3ccc(C)c(S(=O)(=O)NCc4nc5ccccc5[nH]4)c3)c3ccccc23)cc1,Potency,[1],inactive
same,Potency,[2],inactive
Clc1ccc(-c2nn3c(COc4cc(Cl)c(OCc5nnc6sc(-c7ccc(Cl)cc7)nn56)cc4Cl)nnc3s2)cc1,Potency,[1],inactive
same,Potency,[2],14.1 µM (active)
same,Potency,[3],28.2 µM (active)
Cc1oc2c(cc(NS(=O)(=O)c3ccc(C(C)C)cc3)c3ccccc32)c1C(=O)OCc1ccccc1,Potency,[1],inactive
same,Potency,[2],inactive
Cc1oc2c(cc(NS(=O)(=O)c3ccc(F)cc3)c3ccccc32)c1C(=O)OCc1ccccc1,Potency,[1],inactive
same,Potency,[3],158 µM (active)
O=C(Nc1ccccc1C(=O)OCc1cc(=O)n2nc(C3CC3)sc2n1)c1cccc(F)c1,Potency,[4],inactive
same,Potency,[5],inactive
O=C(Nc1ccc(C(=O)OCc2cc(=O)n3nc(C4CC4)sc3n2)cc1)c1ccccc1,Potency,[4],inactive
same,Potency,[5],inactive
O=C(OC1Cc2c(O)cc(O)cc2OC1c1cc(O)c(O)c(O)c1-c1c(C2Oc3cc(O)cc(O)c3CC2OC(=O)c2cc(O)c(O)c(O)c2)cc(O)c(O)c1O)c1cc(O)c(O)c(O)c1 (stereo not given),Potency,[6],inactive
same,outcome,[7],inactive
same,outcome,[8],inactive
same,"activity change, negative = inhibition",[9]; at 57.5 µM (top of the series),6.84% (inactive)
same,max response,[9]; measured here: cell count channel max response,16.9%
same,max response,[9]; measured here: lipid channel max response,25.4%
same,Potency,[10],50.1 µM (active)
same,Potency,[1],inactive
same,Potency,[11],20 µM (active)
same,Potency,[2],20 µM (active)
same,Potency,[3],inactive
O=C(O)c1nc2cc(Cl)c(Cl)cc2[nH]c1=O,Potency,[6],inactive
same,outcome,[7],inactive
same,outcome,[8],inactive
same,Potency,[10],inactive
same,Potency,[4],inactive
same,Potency,[11],inactive
same,Potency,[5],inactive
CC(Oc1ccccc1)C(=O)Nc1ccc(C(=O)OCc2cc(=O)n3nc(C(C)C)sc3n2)cc1 (stereo not given),Potency,[4],inactive
same,Potency,[11],inactive
same,Potency,[5],inactive
O=C(OCc1cc(=O)n2nc(C3CC3)sc2n1)c1ccc(NC(=O)c2ccccc2F)cc1,Potency,[1],inactive
same,Potency,[2],inactive
same,Potency,[3],inactive
same,Potency,[5],inactive
Cc1ccc(S(=O)(=O)Nc2cc(SCC(=O)O)c(O)c3ccccc23)cc1[N+](=O)[O-],Potency,[1],inactive
same,Potency,[11],6.98 µM (active)
same,Potency,[2],31.6 µM (active)
same,"activity change, negative = inhibition",[3],-280% [at 100 µM] (inactive)
CC(C)CN1CC(CNC(=O)c2ccc(Oc3ccccc3)cc2)Oc2ccnc(-c3ccc(OCC(=O)O)cc3)c2C1=O (stereo not given),Potency,[1],inactive
same,Potency,[3],28.2 µM (active)
CCCCOC(=O)c1ccc(NC(=O)c2ccc3c(c2)CCN3S(=O)(=O)c2ccccc2)cc1,Potency,[4],inactive
same,Potency,[11],inactive
same,Potency,[5],inactive
O=C(Nc1ccccc1C(=O)OCc1cc(=O)n2c3c(sc2n1)CCCC3)c1ccc(Cl)cc1,Potency,[4],inactive
same,Potency,[5],inactive
O=C(O)COc1ccc(-c2nccc3c2C(=O)N(Cc2cccc(C(F)(F)F)c2)CC(COc2ccccc2)O3)cc1 (stereo not given),Potency,[1],inactive
same,Potency,[3],39.8 µM (active)
same,Potency,[5],inactive
CCOC(=O)c1ccc(CN(Cc2ccc(F)cc2)S(=O)(=O)c2ccc(F)c(C(=O)Nc3ccccc3C(F)(F)F)c2)cc1,Potency,[4],inactive
same,Potency,[5],inactive
O=C(OCC#CCSc1nnc(-c2ccc(F)cc2)o1)c1ccc(F)cc1,Potency,[4],inactive
same,Potency,[11],inactive
same,Potency,[5],inactive
O=C(Nc1ccccc1C(=O)OCc1cc(=O)n2nc(C3CC3)sc2n1)c1cccc(Cl)c1,Potency,[4],inactive
same,Potency,[11],inactive
same,Potency,[5],inactive
O=C(CNC(=O)c1ccccc1F)OCc1cc(=O)n2nc(C3CCCCC3)sc2n1,Potency,[4],inactive
same,Potency,[11],inactive
same,Potency,[5],inactive
O=C(Nc1ccc(C(=O)OCc2cc(=O)n3nc(C4CC4)sc3n2)cc1)c1cccc(Cl)c1,Potency,[1],inactive
same,Potency,[2],inactive
same,Potency,[3],inactive
COCCOC(=O)c1c(C)n(S(=O)(=O)c2ccc(C)cc2)c2ccc(NS(=O)(=O)c3ccc(C)cc3)cc12,Potency,[4],inactive
same,Potency,[5],inactive
Cc1ccc(-c2nnc(Nc3ccc(S(N)(=O)=O)cc3)c3ccccc23)cc1S(=O)(=O)N1CCOCC1,Potency,[1],inactive
same,Potency,[5],inactive
O=C(Nc1ccccc1C(=O)OCc1cc(=O)n2c3c(sc2n1)CCCC3)c1cccc(Cl)c1,Potency,[4],inactive
same,Potency,[5],inactive
CC(C)c1ccc(NC(=O)c2ccc3oc(=O)c(S(=O)(=O)c4ccc(F)cc4)cc3c2)cc1,Potency,[1],inactive
same,Potency,[2],inactive
C=C1c2c(Cl)ccc(O)c2C(O)=C2C(=O)[C@]3(O)C(O)=C(C(N)=O)C(=O)[C@@H](N(C)C)[C@@H]3[C@@H](O)C12 (stereo not given in full),Potency,[1],inactive
same,Potency,[11],13.9 µM (active)
same,Potency,[2],70.8 µM (active)
same,Potency,[3],20 µM (active)
O=C(Nc1ccccc1C(F)(F)F)c1ccc2oc(=O)c(S(=O)(=O)c3ccc(F)cc3)cc2c1,Potency,[4],inactive
same,Potency,[11],inactive
same,Potency,[5],inactive
CCOC(=O)c1ccccc1NC(=O)CSc1ccc(-c2sc(-c3ccccc3)nc2C)nn1,Potency,[4],inactive
same,Potency,[11],inactive
same,Potency,[5],inactive
O=C(Nc1cccc(C(=O)OCc2cc(=O)n3c4c(sc3n2)CCCC4)c1)c1cccc(Cl)c1,Potency,[4],inactive
same,Potency,[5],inactive
O=C(OCc1cc(=O)n2nc(C3CC3)sc2n1)c1ccc(NC(=O)c2ccccc2Cl)cc1,Potency,[4],50.1 µM (active)
same,Potency,[2],inactive
same,Potency,[3],inactive
same,Potency,[5],inactive
